# Data from PubChem BioAssay (Tox21).
# Unmarked numbers belong to inactive results. Records with an inconclusive call do not appear. Where a call stands in place of a potency, no number is given. The source made the active and inactive calls. Unless noted, the call rests on the fitted dose curve.
# Legend:
# [1] = qHTS assay to identify small molecule antagonists of the sonic hedgehog signaling (Shh) pathway (AID 1259369); further: nearly all actives have a fitted effect of over 45% in size; further: potency means the concentration at half of the fitted maximal effect
# In short: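 NIH/3T3-derived 3T3Gli1-Luc cells with stably integrated Gli1-Luc reporter were preincubated 4hr at 37 C, then given compounds in DMSO plus Shh conditioned medium and incubated 24hr. Firefly luciferase luminescence read after 30min reagent at room temperature.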
# [2] = qHTS assay to identify small molecule agonists of the androgen receptor (AR) signaling pathway in the presence of an antagonist - cell viability counter screen (AID 1259379; active means well fitted curve in the direction sought with a large enough effect in the repeat runs; an effect the other way counts as inactive or inconclusive; further: series mostly up to about 92 µM; nearly all actives have a fitted effect of over 25% in size)
# In short: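 MDA-kb2 human breast carcinoma cells (stable MMTV-luciferase, AR/GR responsive) were seeded 3,000 cells/well, pre-incubated 5 hr at 37C without CO2, then given 3.0uM nilutamide and compounds at 15 concentrations for 16 hr. Viability was read by CellTiter-Fluor fluorescence.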
# [3] = qHTS assay to identify small molecule agonists of the estrogen receptor beta (ER-beta) signaling pathway - cell viability counter screen (AID 1259380; active means well fitted curve in the direction sought with a large enough effect in the repeat runs; an effect the other way counts as inactive or inconclusive; further: nearly all actives have a fitted effect of over 30% in size; further: potency means the concentration at half of the fitted maximal effect)
# In short: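 ER-beta-UAS-bla HEK293T cells in medium with 2% charcoal-stripped FBS were preincubated 6 hr at 37C, dosed with compound in DMSO for 16 hr, then after the bla read, CellTiter-Glo was added for 30 min at room temperature; luminescence recorded.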
# [4] = target: Androgen receptor (Homo sapiens) (UniProt P10275); assay: qHTS assay to identify small molecule agonists of the androgen receptor (AR) signaling pathway in the presence of an antagonist (AID 1259381); further: nearly all actives have a fitted effect of over 15% in size; further: potency means the concentration at half of the fitted maximal effect
# Androgen receptor (Homo sapiens), sequence (P10275 whole entry, looked up): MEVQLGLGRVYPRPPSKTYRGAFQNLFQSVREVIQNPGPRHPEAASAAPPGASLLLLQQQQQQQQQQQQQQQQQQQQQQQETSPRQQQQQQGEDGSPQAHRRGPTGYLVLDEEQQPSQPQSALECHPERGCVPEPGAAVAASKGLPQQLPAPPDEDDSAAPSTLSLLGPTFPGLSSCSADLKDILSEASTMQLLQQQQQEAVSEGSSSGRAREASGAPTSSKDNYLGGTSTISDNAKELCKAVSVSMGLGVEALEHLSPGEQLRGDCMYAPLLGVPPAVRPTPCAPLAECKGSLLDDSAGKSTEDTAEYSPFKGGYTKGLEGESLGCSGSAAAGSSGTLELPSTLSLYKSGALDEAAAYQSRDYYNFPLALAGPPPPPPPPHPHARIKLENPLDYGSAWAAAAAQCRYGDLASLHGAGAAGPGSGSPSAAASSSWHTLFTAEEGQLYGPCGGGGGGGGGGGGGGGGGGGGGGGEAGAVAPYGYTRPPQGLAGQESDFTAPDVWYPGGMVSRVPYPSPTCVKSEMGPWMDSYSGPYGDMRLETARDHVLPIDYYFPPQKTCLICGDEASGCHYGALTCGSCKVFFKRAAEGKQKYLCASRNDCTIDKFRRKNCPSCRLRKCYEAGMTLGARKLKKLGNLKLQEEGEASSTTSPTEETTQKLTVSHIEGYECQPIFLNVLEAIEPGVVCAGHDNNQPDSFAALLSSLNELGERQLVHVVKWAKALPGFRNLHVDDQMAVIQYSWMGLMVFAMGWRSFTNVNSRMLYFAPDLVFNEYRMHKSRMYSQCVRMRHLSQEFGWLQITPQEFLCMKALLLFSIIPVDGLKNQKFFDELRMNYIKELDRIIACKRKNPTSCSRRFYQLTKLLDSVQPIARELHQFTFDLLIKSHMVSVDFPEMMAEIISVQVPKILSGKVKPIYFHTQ
# In short: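 MDA-kb2 human breast carcinoma cells carrying an MMTV-luciferase reporter (AR- and GR-responsive) were treated with compounds at 15 concentrations plus 3.0uM final nilutamide for 16hr at 37C without CO2; luminescence was read after ONE-Glo addition.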
# [5] = qHTS assay to identify small molecule antagonists of the estrogen receptor beta (ER-beta) signaling pathway - cell viability counter screen (AID 1259382; active means well fitted curve in the direction sought with a large enough effect in the repeat runs; an effect the other way counts as inactive or inconclusive;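 further: HEK293T cells carrying ER-beta-UAS-bla reporter stimulated with estradiol; series mostly up to about 92 µM; nearly all actives have a fitted effect of over 55% in size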)
# In short: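 ER-beta-UAS-bla HEK293T cells (2,000/well, 2% charcoal-stripped FBS) were pre-incubated 6 hr at 37C, then given compound plus 1nM final 17-beta-estradiol for 16 hr. Viability was read in the same wells by CellTiter-Glo luminescence after 30 min at room temperature.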
# [6] = target: Estrogen receptor (Homo sapiens) (UniProt P03372); assay: qHTS assay to identify small molecule agonists of the estrogen receptor alpha (ER-alpha) signaling pathway in the presence of an antagonist (AID 1259383); further: top concentration of the series differs between compounds; nearly all actives have a fitted effect of over 15% in size
# Estrogen receptor (Homo sapiens), sequence (P03372 whole entry, looked up): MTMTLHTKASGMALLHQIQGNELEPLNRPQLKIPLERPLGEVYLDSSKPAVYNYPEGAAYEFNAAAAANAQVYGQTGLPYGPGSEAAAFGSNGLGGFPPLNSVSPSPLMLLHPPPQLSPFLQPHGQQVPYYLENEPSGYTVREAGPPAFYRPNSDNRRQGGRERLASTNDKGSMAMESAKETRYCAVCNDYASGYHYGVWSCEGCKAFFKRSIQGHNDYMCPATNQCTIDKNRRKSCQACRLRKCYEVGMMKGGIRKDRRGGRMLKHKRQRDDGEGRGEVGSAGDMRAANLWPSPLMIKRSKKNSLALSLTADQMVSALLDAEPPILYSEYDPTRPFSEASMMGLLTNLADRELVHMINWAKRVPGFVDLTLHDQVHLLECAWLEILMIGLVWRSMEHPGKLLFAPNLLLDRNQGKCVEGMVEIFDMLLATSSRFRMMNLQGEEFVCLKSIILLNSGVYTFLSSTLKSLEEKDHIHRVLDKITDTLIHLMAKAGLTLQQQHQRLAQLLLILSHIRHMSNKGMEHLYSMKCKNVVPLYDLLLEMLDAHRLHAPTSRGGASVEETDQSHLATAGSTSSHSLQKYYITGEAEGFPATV
# In short: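 VM7Luc4E2 cells (endogenous full-length ER-alpha, 4×ERE-luciferase) were precultured 5 days in phenol red-free medium with 10% charcoal-stripped FBS, given 10.0nM ICI-182,780 (final), then treated with compounds at 15 concentrations for 22hr at 37C; luminescence read with ONE-Glo.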
# [7] = qHTS assay to identify small molecule agonists or antagonists of the thyroid stimulating hormone receptor (TSHR) signaling pathway - wild type cell line counter screen (AID 1259384)
# In short: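 Counter screen in untransfected Hek293: compounds (15-point titration, triplicate) plus phosphodiesterase inhibitor Ro20-1724 added after 18 h plating; 30 min RT. Intracellular cAMP via competitive d2/cryptate immunoassay, 1 h incubation.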
# [8] = target: Thyrotropin receptor (Homo sapiens) (UniProt P16473); assay: qHTS assay to identify small molecule antagonists of the thyroid stimulating hormone receptor (TSHR) signaling pathway (AID 1259385); further: nearly all actives have a fitted effect of over 20% in size
# Thyrotropin receptor (Homo sapiens), sequence (P16473 whole entry, looked up): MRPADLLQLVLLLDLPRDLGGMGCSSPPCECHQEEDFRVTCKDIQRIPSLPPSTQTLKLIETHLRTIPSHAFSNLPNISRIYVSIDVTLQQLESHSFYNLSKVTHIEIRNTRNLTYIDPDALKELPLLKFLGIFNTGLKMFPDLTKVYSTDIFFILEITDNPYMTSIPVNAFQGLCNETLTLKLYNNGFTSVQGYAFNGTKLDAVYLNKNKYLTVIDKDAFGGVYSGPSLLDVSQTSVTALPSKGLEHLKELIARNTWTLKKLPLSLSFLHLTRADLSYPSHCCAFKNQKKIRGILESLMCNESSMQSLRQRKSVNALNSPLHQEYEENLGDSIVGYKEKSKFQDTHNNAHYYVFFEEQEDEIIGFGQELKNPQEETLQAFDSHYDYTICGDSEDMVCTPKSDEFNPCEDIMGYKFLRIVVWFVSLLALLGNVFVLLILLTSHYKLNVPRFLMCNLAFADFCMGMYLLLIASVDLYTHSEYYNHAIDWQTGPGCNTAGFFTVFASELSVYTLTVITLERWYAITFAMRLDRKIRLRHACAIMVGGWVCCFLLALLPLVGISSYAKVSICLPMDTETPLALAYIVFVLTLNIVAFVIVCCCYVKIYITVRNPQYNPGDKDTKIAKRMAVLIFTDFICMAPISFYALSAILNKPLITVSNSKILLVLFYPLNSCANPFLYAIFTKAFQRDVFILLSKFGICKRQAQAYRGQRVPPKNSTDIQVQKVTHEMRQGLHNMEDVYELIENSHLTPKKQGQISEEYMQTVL
# In short: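 Antagonist mode: compound-treated TSHR-expressing HEK293 cells were stimulated with 1.5 ng/mL TSH (final) in presence of Ro20-1724 for 30 min at RT. HTRF cAMP detection after 1 h; each compound tested at 15 concentrations, triplicate.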
# [9] = qHTS assay to identify small molecule agonists of the estrogen receptor alpha (ER-alpha) signaling pathway in the presence of an antagonist - cell viability counter screen (AID 1259386; active means well fitted curve in the direction sought with a large enough effect in the repeat runs; an effect the other way counts as inactive or inconclusive;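 further: series mostly up to about 92 µM; cells exposed to compounds for 22 h at 37 °C before the viability read; nearly all actives have a fitted effect of over 30% in size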)
# In short: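 VM7Luc4E2 cells (endogenous full-length ER-alpha, 4×ERE-luciferase) were held 5 days in phenol red-free medium with 10% charcoal-stripped FBS, plated, then given 10.0nM ICI-182,780 and compounds at 15 concentrations for 22hr at 37C; viability read by CellTiter-Fluor fluorescence.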
# [10] = target: Progesterone receptor (Homo sapiens) (UniProt P06401); assay: qHTS assay to identify small molecule antagonists of the progesterone receptor (PR) signaling pathway (AID 1346795; active means well fitted inhibition curve with a large enough effect in the signal ratio in the repeat runs, not every such curve was filed as active; the % refers to the signal ratio; further: potency means the concentration at half of the fitted maximal effect)
# Progesterone receptor (Homo sapiens), sequence (P06401 whole entry, looked up): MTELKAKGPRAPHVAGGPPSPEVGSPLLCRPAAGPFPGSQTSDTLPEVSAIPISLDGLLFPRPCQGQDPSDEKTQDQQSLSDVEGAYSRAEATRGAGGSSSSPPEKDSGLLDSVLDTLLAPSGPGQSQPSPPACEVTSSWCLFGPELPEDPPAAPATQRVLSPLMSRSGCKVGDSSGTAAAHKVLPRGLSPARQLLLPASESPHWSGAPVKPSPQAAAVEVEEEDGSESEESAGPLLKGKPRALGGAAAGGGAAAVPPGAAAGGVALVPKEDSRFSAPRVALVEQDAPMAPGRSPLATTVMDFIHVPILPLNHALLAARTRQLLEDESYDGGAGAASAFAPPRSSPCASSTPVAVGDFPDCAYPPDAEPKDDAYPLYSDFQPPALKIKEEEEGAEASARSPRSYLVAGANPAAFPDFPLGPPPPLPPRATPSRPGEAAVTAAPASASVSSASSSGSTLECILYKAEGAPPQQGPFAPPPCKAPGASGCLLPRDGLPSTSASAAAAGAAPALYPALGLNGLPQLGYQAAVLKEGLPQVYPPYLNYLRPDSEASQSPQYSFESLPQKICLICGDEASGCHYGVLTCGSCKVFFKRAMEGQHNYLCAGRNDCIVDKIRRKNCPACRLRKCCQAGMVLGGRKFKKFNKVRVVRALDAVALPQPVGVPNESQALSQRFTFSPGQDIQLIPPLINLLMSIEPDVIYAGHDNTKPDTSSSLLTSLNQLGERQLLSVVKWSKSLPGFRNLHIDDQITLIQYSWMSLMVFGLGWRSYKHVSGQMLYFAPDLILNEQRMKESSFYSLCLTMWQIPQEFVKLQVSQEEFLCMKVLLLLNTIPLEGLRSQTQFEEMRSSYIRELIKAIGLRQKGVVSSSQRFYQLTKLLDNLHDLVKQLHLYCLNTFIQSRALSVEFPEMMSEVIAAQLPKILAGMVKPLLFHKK
# In short: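 Beta-lactamase reporter, HEK293T PR-UAS-bla line; 2% charcoal-stripped FBS; 6 hr pre-incubation, 37C/5% CO2. Compound + R5020 1 nM final, 16 hr. LiveBLAzer B/G FRET substrate, 2 hr RT; fluorescence intensity read.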
# [11] = qHTS assay to identify small molecule antagonists of the progesterone receptor (PR) signaling pathway - cell viability counter screen (AID 1346798; active means well fitted curve in the direction sought with a large enough effect in the repeat runs; an effect the other way counts as inactive or inconclusive; further: nearly all actives have a fitted effect of over 50% in size; further: potency means the concentration at half of the fitted maximal effect; on activity change, negative = cytotoxicity: series mostly up to about 92 µM)
# In short: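 Luminescence readout (CellTiter-Glo, 30 min, RT) of viability in PR-UAS-bla HEK293T cells exposed to compound and R5020 agonist for 16 hr at 37C, 5% CO2; run in the same wells as the beta-lactamase reporter read.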
# [12] = qHTS assay to identify small molecule agonists of the progesterone receptor (PR) signaling pathway - cell viability counter screen (AID 1346799); further: nearly all actives have a fitted effect of over 45% in size; further: potency means the concentration at half of the fitted maximal effect
# In short: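 HEK293T PR-UAS-bla, 3,000 cells/well, 2% charcoal-stripped FBS; 6 h settle, compound 16 h at 37C/5% CO2; LiveBLAzer 2 h RT, then CellTiter-Glo 30 min RT, luminescence read.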
# [13] = qHTS assay to identify small molecule antagonists of the TGF-beta/Smad signaling pathway - cell viability counter screen (AID 1346824; active means well fitted curve in the direction sought with a large enough effect in the repeat runs; an effect the other way counts as inactive or inconclusive; further: nearly all actives have a fitted effect of over 50% in size)
# In short: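 Cytotoxicity counter-screen run in the same wells as the beta-lactamase Smad reporter read: CellTiter-Glo luminescence after 30 min at room temperature. HEK 293T SBE-bla cells had 5 hr compound exposure at 37 C with TGF-beta1 (0.25 ng/mL stock).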
# [14] = qHTS assay to identify small molecule agonists of the TGF-beta/Smad signaling pathway - cell viability counter screen (AID 1346829; active means well fitted curve in the direction sought with a large enough effect in the repeat runs; an effect the other way counts as inactive or inconclusive; further: top concentration of the series differs between compounds; nearly all actives have a fitted effect of over 45% in size)
# In short: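 In parallel with the Smad reporter read, viability of HEK 293T cells stably carrying SBE-bla is quantified by ATP luminescence following 5 hr compound treatment.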
# [15] = qHTS assay to identify small molecule agonists of the TGF-beta/Smad signaling pathway (AID 1346859; active means well fitted activation curve with a large enough effect in the signal ratio in the repeat runs, not every such curve was filed as active; the % refers to the signal ratio; further: series mostly up to about 77 µM)
# In short: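 Read-out: fluorescence at 460 and 530 nm (405 nm excitation) after a 2 hr room-temperature incubation with beta-lactamase FRET substrate. SBE-bla HEK 293T cells had been treated with test compounds for 5 hr at 37 C.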
# [16] = target: Thyrotropin-releasing hormone receptor (Homo sapiens) (UniProt P34981); assay: qHTS assay to identify small molecule antagonists of the thyrotropin-releasing hormone receptor (TRHR) signaling pathway (AID 1346877; active means well fitted inhibition curve with a large enough effect in the repeat runs, not every such curve was filed as active; further: series mostly up to about 51 µM)
# Thyrotropin-releasing hormone receptor (Homo sapiens), sequence (P34981 whole entry, looked up): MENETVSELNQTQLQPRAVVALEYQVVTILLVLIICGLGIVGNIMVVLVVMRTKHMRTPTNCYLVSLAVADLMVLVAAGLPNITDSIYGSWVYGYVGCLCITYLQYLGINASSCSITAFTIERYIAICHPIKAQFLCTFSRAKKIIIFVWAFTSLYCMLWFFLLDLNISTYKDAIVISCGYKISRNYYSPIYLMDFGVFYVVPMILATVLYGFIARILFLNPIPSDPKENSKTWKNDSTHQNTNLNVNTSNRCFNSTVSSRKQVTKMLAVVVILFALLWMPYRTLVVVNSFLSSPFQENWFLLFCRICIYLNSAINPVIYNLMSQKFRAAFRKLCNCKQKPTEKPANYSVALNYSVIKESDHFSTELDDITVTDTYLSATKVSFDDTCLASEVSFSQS
# In short: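 TRHR-expressing HEK293 cells were seeded, cultured 18 h at 37 °C, then loaded with calcium dye for 2 h. Compounds were pre-incubated 5 min at room temperature before 1 nM TRH (final) was added, and kinetic fluorescence was recorded for 3 min.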
# [17] = target: Thyrotropin-releasing hormone receptor (Homo sapiens) (UniProt P34981); assay: qHTS assay to identify small molecule agonists of the thyrotropin-releasing hormone receptor (TRHR) signaling pathway (AID 1346891); further: series mostly up to about 58 µM
# In short: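 HEK293/TRHR cells, 1500 per well, 18 h 37 °C; Ca dye 2 h 37 °C; pin-tool compound addition (agonist mode); kinetic fluorescence 3 min, 1 s reads; 15 concentrations, triplicate.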
# [18] = target: Estrogen receptor beta (Homo sapiens) (UniProt Q92731); assay: qHTS assay to identify small molecule agonists of the estrogen receptor beta (ER-beta) signaling pathway (AID 1259377; active means well fitted activation curve with a large enough effect in the signal ratio in the repeat runs, not every such curve was filed as active; the % refers to the signal ratio)
# Estrogen receptor beta (Homo sapiens), sequence (Q92731 whole entry, looked up): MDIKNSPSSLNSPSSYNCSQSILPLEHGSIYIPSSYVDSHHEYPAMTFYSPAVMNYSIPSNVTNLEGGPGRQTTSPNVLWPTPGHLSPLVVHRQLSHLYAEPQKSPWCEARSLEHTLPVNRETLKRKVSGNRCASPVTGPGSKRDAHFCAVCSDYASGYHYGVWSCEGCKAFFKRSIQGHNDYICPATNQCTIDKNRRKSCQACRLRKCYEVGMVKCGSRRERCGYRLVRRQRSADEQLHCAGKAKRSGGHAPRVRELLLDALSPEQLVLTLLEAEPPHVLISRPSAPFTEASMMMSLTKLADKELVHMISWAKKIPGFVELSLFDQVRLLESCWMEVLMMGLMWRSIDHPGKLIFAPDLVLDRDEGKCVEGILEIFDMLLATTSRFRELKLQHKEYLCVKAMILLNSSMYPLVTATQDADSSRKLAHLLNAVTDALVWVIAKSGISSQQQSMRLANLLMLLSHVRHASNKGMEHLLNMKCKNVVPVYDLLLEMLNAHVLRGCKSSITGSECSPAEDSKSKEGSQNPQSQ
# In short: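 Beta-lactamase reporter readout: fluorescence of LiveBLAzer B/G FRET substrate after 2 h at room temperature, following 16 h compound treatment of ER-beta-UAS-bla HEK293T cells at 37C in 2% charcoal-stripped FBS medium.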
# [19] = target: Progesterone receptor (Homo sapiens) (UniProt P06401); assay: qHTS assay to identify small molecule agonists of the progesterone receptor (PR) signaling pathway (AID 1346784); further: nearly all actives have a fitted effect of over 30% in size
# In short: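 HEK 293T PR-UAS-bla reporter cells, 2% charcoal-stripped FBS; 6 hr settle at 37C/5% CO2, compound (DMSO) 16 hr, LiveBLAzer B/G FRET substrate 2 hr RT, fluorescence intensity read.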
# [20] = target: Estrogen receptor beta (Homo sapiens) (UniProt Q92731); assay: qHTS assay to identify small molecule antagonists of the estrogen receptor beta (ER-beta) signaling pathway (AID 1259378; active means well fitted inhibition curve with a large enough effect in the signal ratio in the repeat runs, not every such curve was filed as active; the % refers to the signal ratio)
# In short: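 Antagonist mode: compounds added to beta-lactamase reporter HEK293T ER-beta-UAS cells stimulated with E2 (1nM final), 16 hr at 37C. LiveBLAzer B/G FRET substrate, 2 hours room temperature, fluorescence read-out.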
compound,measurement,setting,value
C/C(=C(\CCOP(=O)(O)O)SC(=O)c1ccccc1)N(C=O)Cc1cnc(C)nc1N,"activity change, negative = inhibition",[1],1.8% [at 8.39 µM]
same,"activity change, negative = cytotoxicity",[2],1.6% [at 8.39 µM]
same,"activity change, negative = cytotoxicity",[3],7.29% [at 8.39 µM]
same,activation,[4],-1.54% [at 8.39 µM]
same,"activity change, negative = cytotoxicity",[5],2.09% [at 8.39 µM]
same,activation,[6],0.094% [at 8.39 µM]
same,cAMP activity change,[7],"-0.23% [at 8.39 µM, hits give high values]"
same,"activity change, negative = inhibition",[8],-1.28% [at 8.39 µM]
same,"activity change, negative = cytotoxicity",[9],1.33% [at 8.39 µM]
same,"activity change, negative = inhibition",[10],5.03% [at 8.39 µM]
same,"activity change, negative = cytotoxicity",[11],9.64% [at 8.39 µM]
same,"activity change, negative = cytotoxicity",[12],-10.4% [at 8.39 µM]
same,"viability change, negative = cytotoxic",[13],4.01% [at 6.97 µM]
same,"activity change, negative = cytotoxicity",[14],0.402% [at 6.97 µM]
same,activation,[15],2.27% [at 6.97 µM]
same,"activity, negative = inhibition",[16],-3.24% [at 4.65 µM]
same,activation,[17],-0.266% [at 5.23 µM]
CCCOC(C(=O)OC1CCN(C)CC1)(c1ccccc1)c1ccccc1,Potency,[1],21.1 µM (active)
same,Potency,[18],inactive
same,Potency,[3],26.6 µM (active)
same,Potency,[6],inactive
same,Potency,[7],inactive
same,Potency,[8],inactive
same,Potency,[9],inactive
same,Potency,[19],inactive
same,Potency,[10],inactive
same,Potency,[13],inactive
same,outcome,[14],inactive
same,Potency,[15],inactive
CC(=O)OC[C@H]1O[C@@H](n2ncc(=O)[nH]c2=O)[C@H](OC(C)=O)[C@@H]1OC(C)=O,Potency,[1],inactive
same,Potency,[2],inactive
same,Potency,[3],1.33 µM (active)
same,Potency,[4],inactive
same,Potency,[6],inactive
same,Potency,[7],inactive
same,Potency,[8],inactive
same,Potency,[9],inactive
same,Potency,[19],inactive
same,Potency,[11],2.37 µM (active)
same,Potency,[13],inactive
same,outcome,[14],inactive
same,Potency,[15],inactive
same,outcome,[16],inactive
same,Potency,[17],inactive
CC(COCCO)OCCO (stereo unspecified),Potency,[1],inactive
same,Potency,[2],inactive
same,Potency,[3],inactive
same,Potency,[4],inactive
same,Potency,[5],inactive
same,Potency,[7],inactive
same,Potency,[8],inactive
same,Potency,[9],inactive
same,Potency,[19],inactive
same,Potency,[10],inactive
same,Potency,[11],inactive
same,Potency,[12],inactive
same,Potency,[13],inactive
same,outcome,[14],inactive
same,Potency,[15],inactive
same,Potency,[17],inactive
CN(C)CCOC(c1ccccc1)c1ccc(Br)cc1 (stereo unspecified),Potency,[1],2.11 µM (active)
same,Potency,[2],inactive
same,Potency,[3],23.7 µM (active)
same,Potency,[4],inactive
same,Potency,[6],inactive
same,Potency,[7],inactive
same,Potency,[8],inactive
same,Potency,[9],inactive
same,Potency,[19],inactive
same,Potency,[11],13.3 µM (active)
same,Potency,[12],16.8 µM (active)
same,Potency,[13],inactive
same,outcome,[14],inactive
same,Potency,[15],inactive
same,outcome,[16],inactive
same,Potency,[17],inactive
NS(=O)(=O)c1ccc(N2CCCCS2(=O)=O)cc1,Potency,[1],inactive
same,Potency,[2],inactive
same,Potency,[3],inactive
same,Potency,[4],inactive
same,Potency,[5],inactive
same,Potency,[6],inactive
same,Potency,[7],inactive
same,Potency,[8],inactive
same,Potency,[9],inactive
same,Potency,[19],inactive
same,Potency,[10],inactive
same,Potency,[11],inactive
same,Potency,[12],inactive
same,Potency,[13],inactive
same,Potency,[15],inactive
same,outcome,[16],inactive
same,Potency,[17],inactive
Cc1c(N)cccc1[N+](=O)[O-],Potency,[1],inactive
same,Potency,[20],inactive
same,Potency,[2],inactive
same,Potency,[3],inactive
same,Potency,[5],inactive
same,Potency,[6],inactive
same,Potency,[7],inactive
same,Potency,[8],inactive
same,Potency,[9],inactive
same,Potency,[19],inactive
same,Potency,[11],inactive
same,Potency,[13],inactive
same,outcome,[14],inactive
same,Potency,[15],inactive
C[C@@H]1C[C@H]2[C@@H]3CCC4=CC(=O)C=C[C@]4(C)[C@@]3(F)[C@@H](O)C[C@]2(C)[C@@]1(O)C(=O)COC(=O)c1ccncc1,Potency,[1],inactive
same,Potency,[2],inactive
same,Potency,[3],29.8 µM (active)
same,Potency,[4],0.0067 µM (active)
same,Potency,[5],inactive
same,Potency,[6],inactive
same,Potency,[7],inactive
same,Potency,[9],inactive
same,Potency,[11],inactive
same,Potency,[12],inactive
same,Potency,[13],inactive
same,outcome,[14],inactive
same,Potency,[15],inactive
CN(C)c1ccc(C(c2ccccc2)c2ccc(N(C)C)cc2)cc1,Potency,[1],3.06 µM (active)
same,Potency,[2],inactive
same,Potency,[3],17.2 µM (active)
same,Potency,[4],inactive
same,Potency,[7],inactive
same,Potency,[8],inactive
same,Potency,[9],inactive
same,Potency,[19],inactive
same,Potency,[10],13.7 µM (active)
same,Potency,[11],inactive
same,Potency,[12],inactive
same,Potency,[13],inactive
same,outcome,[14],inactive
same,Potency,[15],inactive
same,outcome,[16],inactive
same,Potency,[17],inactive
